T cruzi growth-1: blocks T. cruzi growth in NIH3T3 culture | T. cruzi beta-gal in NIH3T3, GalScreen luminescence, 90 h | inhibition, % at 8.34 µM | 77,000 tested, 5.9% active | AID 624255;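 active = mean inhibition above about 93%, with at least 55% of replicates each passing it, limit read from the data, passing the limit was not always enough; inconclusive = only one of those two conditions holds; inactive = neither condition holds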
Pf Dd2 inh: P. falciparum Dd2 growth inhibition; SYBR Green, 72 h; stronger effect = lower value; activity change, % at 10 µM; 94,000 tested, 2.3% active; AID 1159554; in the data active = activity change below about -80%; inconclusive = no clear call, values can overlap the other calls
C diff growth: C. difficile growth inhibition. 86,000 tested, 0.25% active. growth activity, negative = inhibition, % at 16 µg/mL (by protocol). Clostridium difficile clinical isolate growth, OD600, 24 h; stronger effect = lower value;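 active = mean growth activity at or below -80% and every replicate also at or below -80%; inconclusive = mean at or below -80% but some replicate above -80%; inactive = mean growth activity above -80%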;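 also: 0% = DMSO wells and -100% = levofloxacin 16 µg/mL wells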
T cruzi growth-2: inhibitors of T. cruzi proliferation; AID 651739; inhibition, % at 8.35 µM; T. cruzi beta-gal in NIH3T3, GalScreen luminescence, 90 h; 5,600 tested, 72% active; shares compounds with T cruzi growth-1;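 active = mean replicate inhibition above about 95% and at least 55% of replicates individually reaching it, limit read from the data; inconclusive = only one of the two criteria is met; inactive = neither criterion is met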
T cruzi growth-3: Trypanosoma cruzi proliferation inhibition; shares compounds with T cruzi growth-1; T. cruzi beta-gal in NIH3T3, GalScreen luminescence, 90 h; inhibition, % at 2.09 µM; 5,600 tested, 21% active; AID 651740;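 active = mean inhibition above about 95%, with at least 55% of replicates also reaching it, limit read from the data; inconclusive = meets just one of the two conditions; inactive = meets neither condition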;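 also: plate controls were neutral control median for no effect and positive control median for full effect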
3T3 cytotox: kills mouse NIH/3T3 fibroblasts; shares compounds with T cruzi growth-1; NIH/3T3 viability, CellTiter-Glo ATP luminescence, 90 h; cytotoxicity (signal decrease), % at 8.35 µM; 5,600 tested, 14% active;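 active = mean signal decrease across replicates above about 35% based on untreated-well scatter, with enough replicates individually passing, limit read from the data; inconclusive = no rule stated though some were filed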;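 also: 0% = median of neutral control wells and 100% = median of positive control wells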
NIH3T3 tox 2: cytotoxicity in mouse NIH/3T3 fibroblasts; shares compounds with T cruzi growth-1; NIH/3T3 viability, CellTiter-Glo ATP luminescence, 90 h; inhibition, % at 24.9 µM; 5,600 tested, 56% active; AID 651744;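 active = mean loss of cell viability signal at or above a set limit, and enough replicates individually reaching it; inconclusive = meets only the mean limit or only the replicate share; inactive = meets neither condition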;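 also: 0% = median of neutral control wells and 100% = median of positive control wells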
Starred values were filed as active, the others as inactive; ? = inconclusive; / = not tested or not shown. Sampled rows, rich in hits. Any-hit rate of the full collection: about 6.7%.

SMILES | T cruzi growth-1 | Pf Dd2 inh | C diff growth | T cruzi growth-2 | T cruzi growth-3 | 3T3 cytotox | NIH3T3 tox 2
COc1ccc(S(=O)(=O)Nc2ccc3c(c2)C(=O)N([C@H](C)CO)C[C@@H](C)[C@H](CN(C)S(=O)(=O)c2ccc(OC)cc2)OCCCC[C@@H](C)O3)cc1 | ? | -73 | 4 | 102* | 63 | 18 | 12
N#C[C@@H]1[C@@H](c2ccc(-c3cncnc3)cc2)[C@H](CO)N1C(=O)C1CCOCC1 | 100* | 26 | -14 | 10 | 9 | -10 | 1
O=C(c1cccc(F)c1)N1CCCCN2[C@H](CO)[C@@H](c3ccc(-c4ccccc4)cc3)[C@H]2C1 | 70 | 8 | 8 | / | / | / | /
CCCC#Cc1ccc2c(c1)O[C@@H](CN(C)Cc1cncnc1)[C@H](C)CN([C@H](C)CO)S2(=O)=O | 42 | -34 | 2 | / | / | / | /
Cc1noc(C)c1S(=O)(=O)Nc1ccc2c(c1)C(=O)N([C@@H](C)CO)C[C@@H](C)[C@H](CN(C)Cc1ccc3c(c1)OCO3)OCCCC[C@H](C)O2 | 61 | -70 | 10 | / | / | / | /
O=C(c1ccncc1)N1CC(=O)N2[C@H](CO)[C@@H](c3ccc(-c4ccccc4)cc3)[C@@H]2C1 | / | -13 | -10 | / | / | / | /
COCC(=O)NC[C@H]1N[C@H](CO)[C@@H]1c1ccc(C2=CCCCC2)cc1 | 98* | 7 | -4 | 70 | -9 | -10 | 12
CCC(=O)N1[C@@H](CO)[C@@H](c2ccc(-c3cccnc3)cc2)[C@@H]1CN(CC)C(C)=O | 98* | 31 | 9 | -4 | 18 | -3 | 13
C[C@@H]1CN([C@H](C)CO)C(=O)Cc2cc(NC(=O)C3CCCCC3)ccc2O[C@@H]1CN(C)Cc1ccc(-c2ccccc2)cc1 | 47 | -17 | -6 | / | / | / | /
Cc1ccc(S(=O)(=O)N[C@@H]2CC[C@@H](CC(=O)NCCCN(C)C)O[C@@H]2CO)cc1 | -22 | -14 | 5 | / | / | / | /
C[C@H](CO)N1C[C@H](C)[C@H](CN(C)Cc2ccc3c(c2)OCO3)Oc2ccc(NC(=O)NC3CCCCC3)cc2C1=O | 100* | 18 | 4 | ? | 97* | 28 | 51*
C/C=C/c1ccc([C@H]2[C@@H](CO)N(C(C)=O)C23CN(C(=O)NC2CCCCC2)C3)cc1 | / | -15 | -10 | / | / | / | /
O=C(N[C@@H]1C=C[C@@H](CC(=O)N2CCc3ccccc3C2)O[C@H]1CO)C1CCOCC1 | / | -6 | -4 | / | / | / | /
O=C(CN1CCOCC1)N1CCCCN2[C@@H](CO)[C@@H](c3ccc(-c4ccccc4)cc3)[C@@H]2C1 | 91* | 1 | 0 | 75 | -15 | -5 | 12
C[C@H]1CN([C@@H](C)CO)S(=O)(=O)c2ccc(C#Cc3cccnc3)cc2O[C@H]1CN(C)CC1CC1 | -1 | -73 | / | / | / | / | /
C[C@H](CO)N1C[C@H](C)[C@H](CN(C)C(=O)Cc2ccccc2)OCCCC[C@H](C)Oc2ccc(NC(=O)CCC(F)(F)F)cc2C1=O | 37 | -19 | -1 | / | / | / | /
C[C@H]1CCCCO[C@@H](CN(C)C(=O)Nc2ccccc2)[C@@H](C)CN([C@@H](C)CO)C(=O)c2cc(NC(=O)C3CCCCC3)ccc2O1 | 59 | -24 | -1 | / | / | / | /
OC[C@@H]1[C@H](c2ccc(C3=CCCC3)cc2)[C@@H]2CN(CCC(F)(F)F)CCCCN12 | 104* | -25 | 12 | ? | 49 | 21 | 105*
CN1CCN(C(=O)C[C@H]2C[C@H]3c4cc(NC(=O)Nc5ccc(C(F)(F)F)cc5)ccc4O[C@H]3[C@H](CO)O2)CC1 | -12 | -58 | 0 | / | / | / | /
CCC(=O)N1CCCCN2[C@H](CO)[C@@H](c3ccc(/C=C/c4ccccc4)cc3)[C@H]2C1 | 91 | -26 | -1 | / | / | / | /
COCC(=O)N1CC2(CCN(C(=O)CN3CCOCC3)CC2)c2c([nH]c3cc(OC)ccc23)[C@H]1CO | / | 27 | -2 | / | / | / | /
COc1ccccc1C#Cc1ccc([C@@H]2[C@H]3CN(C(=O)C4CC4)CCCCN3[C@H]2CO)cc1 | 103* | 2 | -4 | 109* | 50 | ? | 102*
CCCN(C)C[C@@H]1Oc2cc(C#Cc3ccccc3OC)ccc2S(=O)(=O)N([C@H](C)CO)C[C@@H]1C | 97* | -84* | 11 | 108* | 81 | 21 | 107*
C[C@@H]1CCCCO[C@@H](CN(C)C(=O)Nc2cccc3ccccc23)[C@H](C)CN([C@@H](C)CO)C(=O)c2cc(NC(=O)Nc3cccc4ccccc34)ccc2O1 | / | -12 | 6 | / | / | / | /
Cc1ccc(S(=O)(=O)N(C)C[C@H]2Oc3cc(C#Cc4ccccc4)ccc3S(=O)(=O)N([C@@H](C)CO)C[C@@H]2C)cc1 | / | -77 | 2 | / | / | / | /
SMILES | T cruzi growth-1 | Pf Dd2 inh | C diff growth | T cruzi growth-2 | T cruzi growth-3 | 3T3 cytotox | NIH3T3 tox 2
C[C@@H](NC(=O)C[C@H]1CC[C@@H]2[C@H](COC[C@H](O)CN2C(=O)Nc2cccc(F)c2)O1)c1ccccc1 | 21 | 2 | -1 | / | / | / | /
CCCC(=O)Nc1ccc2c(c1)C(=O)N(C)C[C@H](OC)[C@H](C)CN(Cc1ccncc1)[C@H](C)CO2 | -65 | / | / | / | / | / | /
C[C@@H]1CCCCO[C@@H](CN(C)Cc2ccc(C(F)(F)F)cc2)[C@@H](C)CN([C@H](C)CO)C(=O)c2cc(NC(=O)Nc3ccc(F)cc3)ccc2O1 | 102* | 62 | / | 101* | 72 | 11 | 25
CO[C@@H](CN(C)S(=O)(=O)c1cccc(Cl)c1)[C@H](C)CN([C@@H](C)CO)S(=O)(=O)c1cccc(Cl)c1 | 110* | -13 | / | 93 | 38 | 49* | 72*
CN1C(=O)c2cc(NC(=O)Cc3cccs3)ccc2OC[C@@H]2O[C@@H](CC(=O)N[C@H]3CCN(Cc4ccccc4)C3)CC[C@@H]21 | ? | / | -2 | 89 | 85 | -18 | 4
C[C@H](CO)N1C[C@H](C)[C@@H](CN(C)Cc2ccc(Cl)c(Cl)c2)Oc2ccc(N(C)C)cc2CC1=O | 108* | -3 | 8 | 107* | 94 | 10 | 103*
O=C(NCC[C@@H]1CC[C@H](NC(=O)C2CC2)[C@H](CO)O1)c1ccc(F)cc1 | / | / | -1 | / | / | / | /
C[C@H]1CCCCO[C@H](CN(C)C(=O)Nc2ccc3c(c2)OCO3)[C@@H](C)CN([C@@H](C)CO)C(=O)c2cc(NS(=O)(=O)c3ccc(Cl)cc3)ccc2O1 | 49 | -76 | -7 | / | / | / | /
O=S(=O)(N[C@@H]1CC[C@@H](CCNS(=O)(=O)c2ccccc2Cl)O[C@@H]1CO)c1ccccc1 | -2 | 3 | -6 | / | / | / | /
CCCC#Cc1ccc2c(c1)O[C@H](CN(C)C(=O)C1CCCCC1)[C@@H](C)CN([C@@H](C)CO)S2(=O)=O | 95* | -52 | 18 | 88 | 100* | -25 | 104*
C[C@H](NC(=O)[C@@H]1N[C@@H]2c3ccc(C4=CCCCC4)c(=O)n3C[C@@H]2[C@H]1CO)c1ccccc1 | 69 | -4 | -4 | / | / | / | /
C[C@@H]1CN([C@@H](C)CO)C(=O)Cc2cc(NS(C)(=O)=O)ccc2O[C@H]1CN(C)Cc1ccc(C(=O)Nc2ccccc2N)cc1 | 48 | 8 | 3 | / | / | / | /
CCCN(C)C[C@@H]1Oc2cc(C#Cc3ccccc3OC)ccc2S(=O)(=O)N([C@@H](C)CO)C[C@@H]1C | 50 | -39 | 11 | / | / | / | /
